The record followed here is PubChem BioAssay (NCI).

Some test systems named below: NCI-H23 lung; NCI-H226 lung; NCI-H322M lung; HOP-62 NSCLC; NCI-H460 lung; HOP-92 NSCLC; NCI-H522 lung; A549/ATCC NSCLC; 786-0 renal; COLO 205 colon; DU-145 prostate; MALME-3M melanoma; MDA-MB-231 breast; RXF 393 renal; SF-268 CNS; SF-295 CNS; SF-539 CNS; UACC-257 melanoma; K-562 leukemia.
Holding throughout (test): NCI-60 one-dose screen, 48 h (100 = growth as untreated, 0 = no growth, -100 = all killed)
Holding throughout (details): 10 µM unless noted

Compounds without any hit were thinned out: in the full panel of roughly 83,000, 20% have a hit.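 Cell lines were cultured in 96-well plates, exposed to a single compound concentration, and assessed for percent growth 48 hours later.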 Unmarked numbers belong to inactive results. Active and inactive are the calls of the source. Rule for the calls: active = growth percent below 10; inactive = the rest.

Regarding `CCOC(=O)c1nnn(-c2ccccc2)c1C1=CN(C)CCC1`, the growth in the experiment on NCI-H23 lung is 92.8%; with NCI-H226 lung it was 102%; in the experiment on NCI-H322M lung, 95.8%; in the experiment on HOP-62 NSCLC, 99.6%; in the experiment with NCI-H460 lung it was 104%; in the experiment with HOP-92 NSCLC, 108%. Further, the growth in the experiment on NCI-H522 lung is 86.7%; with A549/ATCC NSCLC, 99.6%; in the experiment with 786-0 renal, 97.3%; in the experiment with COLO 205 colon, 113%; in the experiment on DU-145 prostate, 103%; with MALME-3M melanoma it was 104%. For the same compound, the growth in the experiment with MDA-MB-231 breast is 112%; with RXF 393 renal, 120%; in the experiment on SF-268 CNS, 92.4%; with SF-295 CNS, 98.2%; in the experiment on SF-539 CNS, 95.2%; with UACC-257 melanoma, 99.4%.

With `C[N+](C)(C)CCOC(OCC[N+](C)(C)C)(c1ccccc1)c1ccccc1`, the growth in the experiment with NCI-H23 lung was 99.8%; in the experiment with NCI-H226 lung, 107%; with NCI-H322M lung, 129%; with HOP-62 NSCLC, 106%; with NCI-H460 lung, 106%; in the experiment with HOP-92 NSCLC it was 91%. Moreover, the growth was 93% in the experiment with NCI-H522 lung; 100% with A549/ATCC NSCLC; 114% in the experiment on 786-0 renal; 116% with COLO 205 colon; 99% in the experiment with K-562 leukemia; 126% in the experiment with MALME-3M melanoma. For the same compound, the growth with MDA-MB-231 breast is 108%; with RXF 393 renal, 122%; in the experiment on SF-295 CNS it was 117%; with SF-539 CNS, 96.6%; with UACC-257 melanoma, 103%.

For the compound `COc1ccc(-c2nc3ncccn3c2/C=C/C(=O)c2cc(OC)c(OC)c(OC)c2)cc1`, the growth in the experiment with NCI-H23 lung is -19.6% (active); in the experiment on NCI-H226 lung, -24.4% (active); in the experiment on NCI-H322M lung it was 16.1%; in the experiment with HOP-62 NSCLC it was -12.4% (active); with NCI-H460 lung, -79.4% (active); in the experiment on HOP-92 NSCLC, -0.213% (active). The growth with NCI-H522 lung was -44.6% (active); with A549/ATCC NSCLC it was 10.2%; in the experiment with 786-0 renal, -26% (active); with DU-145 prostate, 2.9% (active); in the experiment with K-562 leukemia, 6.79% (active); in the experiment on MALME-3M melanoma it was 61.8%. For the same compound, the growth was 21.1% in the experiment with MDA-MB-231 breast; -24.4% (active) in the experiment on RXF 393 renal; 13.4% in the experiment with SF-268 CNS; -31.5% (active) in the experiment with SF-295 CNS; -87.2% (active) with SF-539 CNS; 41.2% in the experiment on UACC-257 melanoma.

Consider `C[C@]12CCC(=O)C[C@H]1CC[C@@H]1[C@@H]2CC[C@@]2(C)[C@H]1CC[C@]2(O)C(=O)CO`, for which the growth in the experiment with NCI-H23 lung is 107%; in the experiment with NCI-H226 lung, 94.2%; in the experiment with NCI-H322M lung, 103%; in the experiment on HOP-62 NSCLC, 105%; in the experiment with NCI-H460 lung, 107%; in the experiment with HOP-92 NSCLC, 93.2%. The growth with NCI-H522 lung was 89.4%; with A549/ATCC NSCLC, 122%; with 786-0 renal, 105%; in the experiment with COLO 205 colon, 100%; in the experiment with DU-145 prostate it was 108%; with K-562 leukemia it was 114%. Moreover, the growth with MDA-MB-231 breast is 99.6%; with RXF 393 renal it was 108%; with SF-268 CNS, 96%; with SF-295 CNS it was 113%; with SF-539 CNS, 103%; with UACC-257 melanoma, 129%.

`CCOC(=O)c1nnn(C(Cc2ccccc2Cl)C(=O)OCC)c1C` (stereo unspecified): the growth is 105% with NCI-H23 lung; 103% with NCI-H226 lung; 108% in the experiment with NCI-H322M lung; 93.4% with HOP-62 NSCLC; 101% in the experiment on NCI-H460 lung; 93.5% with HOP-92 NSCLC. The growth in the experiment with NCI-H522 lung is 68.9%; in the experiment on A549/ATCC NSCLC, 82.6%; with 786-0 renal, 102%; in the experiment on COLO 205 colon, 105%; in the experiment on DU-145 prostate, 109%; in the experiment with MALME-3M melanoma, 117%. Also, the growth in the experiment on MDA-MB-231 breast is 104%; in the experiment with RXF 393 renal it was 109%; in the experiment with SF-268 CNS it was 111%; with SF-295 CNS, 111%; in the experiment on SF-539 CNS, 107%; in the experiment on UACC-257 melanoma, 83.6%.

For `COc1cc(NC(=O)c2cc(O)c(CC=C(C)C)c(O)c2)cc2c1O[C@]1(C)CC[C@@H](O)C(C)(C)[C@H]1C2`, the growth in the experiment on NCI-H23 lung is 39%; in the experiment on NCI-H226 lung, 79.4%; in the experiment on NCI-H322M lung, 67.9%; with HOP-62 NSCLC it was 31.4%; in the experiment on NCI-H460 lung, 27.2%; with HOP-92 NSCLC it was -0.592% (active). For the same compound, the growth was 8.19% (active) in the experiment on NCI-H522 lung; 40.3% in the experiment on A549/ATCC NSCLC; 1.24% (active) with 786-0 renal; -28.8% (active) with COLO 205 colon; 42.8% in the experiment with DU-145 prostate; 43.9% in the experiment on MALME-3M melanoma. In addition, the growth was 32.8% in the experiment with MDA-MB-231 breast; -23.6% (active) with RXF 393 renal; 42% in the experiment with SF-268 CNS; -49.6% (active) in the experiment with SF-295 CNS; -34.6% (active) in the experiment with SF-539 CNS; 36.3% in the experiment on UACC-257 melanoma.

As to `CCOc1ccc(S(=O)(=O)c2ccc(C)cc2)c2c1no[n+]2[O-]`, the growth in the experiment on NCI-H23 lung was 82.4%; in the experiment with NCI-H226 lung, 77.2%; with NCI-H322M lung, 92.7%; with HOP-62 NSCLC, 101%; in the experiment on NCI-H460 lung, 86.4%; in the experiment on HOP-92 NSCLC it was 36.5%. The growth is 57.1% with NCI-H522 lung; 97.2% in the experiment with A549/ATCC NSCLC; 79.6% in the experiment on 786-0 renal; 86.2% in the experiment on DU-145 prostate; 46.1% with K-562 leukemia; 81.3% in the experiment on MALME-3M melanoma. Also, the growth with MDA-MB-231 breast is 81.2%; with RXF 393 renal, 81.8%; in the experiment on SF-268 CNS it was 99.1%; in the experiment with SF-295 CNS it was 82.9%; with SF-539 CNS, 87%; in the experiment with UACC-257 melanoma, 95.8%.

Regarding `COc1ccc(-c2nc3ccccn3c2/C=C/C(=O)c2cc(OC)c(OC)c(OC)c2)cc1`, the growth with NCI-H23 lung is 45.1%; with NCI-H226 lung, 71.7%; in the experiment with NCI-H322M lung, 73.2%; in the experiment on HOP-62 NSCLC it was 70.8%; in the experiment with NCI-H460 lung, 34.4%; with HOP-92 NSCLC it was 22.7%. In addition, the growth is 26.7% with NCI-H522 lung; 55.8% with A549/ATCC NSCLC; 63.1% in the experiment on 786-0 renal; 58.1% in the experiment with DU-145 prostate; 49.8% in the experiment on K-562 leukemia; 43.3% with MALME-3M melanoma. In addition, the growth is 42.1% in the experiment with MDA-MB-231 breast; 43.9% with RXF 393 renal; 38.2% in the experiment on SF-268 CNS; 123% in the experiment with SF-295 CNS; 8.84% (active) in the experiment with SF-539 CNS; 55.3% with UACC-257 melanoma.

For `Nc1ccc2c(S(=O)(=O)O)ccc(S(=O)(=O)O)c2c1`, the growth in the experiment with NCI-H23 lung was 100%; with NCI-H226 lung, 101%; in the experiment on NCI-H322M lung it was 121%; in the experiment on HOP-62 NSCLC it was 92.3%; in the experiment on NCI-H460 lung it was 101%; in the experiment with HOP-92 NSCLC it was 89.1%. The growth is 85% in the experiment with NCI-H522 lung; 92.6% in the experiment with A549/ATCC NSCLC; 97.8% in the experiment with 786-0 renal; 115% in the experiment with DU-145 prostate; 90.6% with K-562 leukemia; 109% in the experiment on MALME-3M melanoma. The growth with MDA-MB-231 breast is 111%; in the experiment on RXF 393 renal, 114%; in the experiment on SF-268 CNS it was 102%; in the experiment with SF-295 CNS, 105%; in the experiment with SF-539 CNS it was 88.5%; with UACC-257 melanoma, 95.3%.
